In PMC7862700, “An all-to-all approach to the identification of sequence-specific readers for epigenetic DNA modifications on cytosine”:

What was measured:
Assay in all cases: DAPPL (digital affinity profiling via proximity ligation, sequencing); 10 mM Tris-HCl pH 7.5, 50 mM NaCl, 1 mM DTT, 4% glycerol, room temperature, 30 min; GST-TFs on glutathione beads, 16-mer random dsDNA library, 0.1% formaldehyde crosslink after washing; high values mean tight binding
Settings in all cases: protein: recombinant; tags: N-terminal GST; dsDNA, one strand shown
FLI1 = molecular target: T1, FLI1 (Homo sapiens, UniProt Q01543 1-452)
T1 sequence: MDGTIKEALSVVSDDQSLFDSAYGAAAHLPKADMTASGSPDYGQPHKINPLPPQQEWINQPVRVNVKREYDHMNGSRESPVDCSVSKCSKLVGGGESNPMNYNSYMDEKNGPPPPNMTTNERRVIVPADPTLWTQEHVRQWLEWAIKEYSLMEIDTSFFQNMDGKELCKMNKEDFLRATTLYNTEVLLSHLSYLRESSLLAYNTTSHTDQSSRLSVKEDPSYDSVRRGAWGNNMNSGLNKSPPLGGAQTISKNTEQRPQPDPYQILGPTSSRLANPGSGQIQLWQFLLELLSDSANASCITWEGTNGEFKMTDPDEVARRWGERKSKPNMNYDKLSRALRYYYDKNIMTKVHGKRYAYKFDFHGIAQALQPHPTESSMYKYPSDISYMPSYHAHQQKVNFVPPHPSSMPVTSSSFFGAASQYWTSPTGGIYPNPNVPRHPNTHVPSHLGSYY
In short: (§1)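 Binding signal is defined as a hexamer's read frequency for one factor over its frequency for the tag-only sample. To obtain reads, GST-fused human transcription factors were expressed in yeast, captured on glutathione beads, barcoded with DNA and pooled with that sample. Pools met 200 nmole of a 16-mer random double-stranded DNA library in Tris/NaCl/DTT/glycerol buffer for 30 min at room temperature before washing, 0.1% formaldehyde crosslinking, proximity ligation (BsaI/T4 ligase, 1 h, 37 °C), PCR and Illumina NextSeq500 sequencing.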

ELK1 = molecular target: T2, ELK1 (Homo sapiens, UniProt P19419 1-428)
T2 sequence: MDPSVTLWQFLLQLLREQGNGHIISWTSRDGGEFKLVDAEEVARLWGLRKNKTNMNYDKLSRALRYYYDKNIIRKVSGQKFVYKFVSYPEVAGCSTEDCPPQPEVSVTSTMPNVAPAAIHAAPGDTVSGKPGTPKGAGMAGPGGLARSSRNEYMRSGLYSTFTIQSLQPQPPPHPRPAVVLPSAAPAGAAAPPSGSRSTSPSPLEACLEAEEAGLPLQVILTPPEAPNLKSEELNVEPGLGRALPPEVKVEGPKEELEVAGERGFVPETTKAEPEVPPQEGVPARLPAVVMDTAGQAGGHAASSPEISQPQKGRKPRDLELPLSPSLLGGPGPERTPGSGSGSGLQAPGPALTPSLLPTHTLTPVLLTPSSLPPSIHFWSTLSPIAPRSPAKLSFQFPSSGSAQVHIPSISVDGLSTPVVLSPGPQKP
In short: as §1

GABPA = molecular target: T3, GABPA (Homo sapiens, UniProt Q06546 1-454)
T3 sequence: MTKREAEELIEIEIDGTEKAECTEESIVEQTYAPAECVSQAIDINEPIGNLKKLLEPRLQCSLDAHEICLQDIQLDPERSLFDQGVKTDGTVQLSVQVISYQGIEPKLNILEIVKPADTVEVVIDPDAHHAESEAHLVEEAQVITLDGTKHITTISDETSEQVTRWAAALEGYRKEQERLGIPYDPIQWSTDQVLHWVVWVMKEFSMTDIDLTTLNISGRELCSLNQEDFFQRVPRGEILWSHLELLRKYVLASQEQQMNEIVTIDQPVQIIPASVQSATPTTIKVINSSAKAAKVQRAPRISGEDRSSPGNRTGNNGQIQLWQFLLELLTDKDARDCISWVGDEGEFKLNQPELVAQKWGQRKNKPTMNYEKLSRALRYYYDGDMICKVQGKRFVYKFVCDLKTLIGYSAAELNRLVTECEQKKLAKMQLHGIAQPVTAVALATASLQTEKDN
In short: as §1

ERG = molecular target: T4, ERG (Homo sapiens, UniProt P11308 1-479)
T4 sequence: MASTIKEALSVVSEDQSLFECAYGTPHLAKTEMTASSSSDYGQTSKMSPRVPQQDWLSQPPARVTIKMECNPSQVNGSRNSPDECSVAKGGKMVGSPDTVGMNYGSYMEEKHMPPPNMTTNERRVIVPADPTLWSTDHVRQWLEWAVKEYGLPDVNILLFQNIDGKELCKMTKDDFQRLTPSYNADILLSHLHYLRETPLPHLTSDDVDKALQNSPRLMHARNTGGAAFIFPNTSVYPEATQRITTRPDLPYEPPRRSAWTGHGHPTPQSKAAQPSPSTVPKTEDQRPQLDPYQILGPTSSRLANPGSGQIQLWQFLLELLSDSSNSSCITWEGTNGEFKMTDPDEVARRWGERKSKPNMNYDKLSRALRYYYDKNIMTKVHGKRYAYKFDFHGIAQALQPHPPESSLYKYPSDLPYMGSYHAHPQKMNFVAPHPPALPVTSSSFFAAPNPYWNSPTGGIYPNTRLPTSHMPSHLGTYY
In short: as §1

ELF1 = ELF1 (Homo sapiens, UniProt P32519 1-619)
Sequence of ELF1 (P32519 whole entry): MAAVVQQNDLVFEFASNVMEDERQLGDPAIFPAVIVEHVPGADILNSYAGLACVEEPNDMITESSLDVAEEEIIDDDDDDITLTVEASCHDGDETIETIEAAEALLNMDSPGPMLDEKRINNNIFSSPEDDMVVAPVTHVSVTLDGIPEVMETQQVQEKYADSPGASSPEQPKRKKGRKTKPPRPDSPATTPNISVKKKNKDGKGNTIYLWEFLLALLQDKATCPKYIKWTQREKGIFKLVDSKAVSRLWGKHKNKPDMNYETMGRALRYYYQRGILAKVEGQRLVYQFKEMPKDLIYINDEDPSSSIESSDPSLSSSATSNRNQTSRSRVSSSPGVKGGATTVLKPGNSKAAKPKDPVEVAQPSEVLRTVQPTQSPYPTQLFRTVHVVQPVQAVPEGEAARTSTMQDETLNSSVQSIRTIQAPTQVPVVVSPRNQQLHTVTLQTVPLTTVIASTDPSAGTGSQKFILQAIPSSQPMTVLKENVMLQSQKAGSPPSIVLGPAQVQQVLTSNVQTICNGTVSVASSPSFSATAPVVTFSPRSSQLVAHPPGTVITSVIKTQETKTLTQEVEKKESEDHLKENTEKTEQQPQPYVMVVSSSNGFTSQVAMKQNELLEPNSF
In short: as §1

EHF = molecular target: T5, EHF (Homo sapiens, UniProt Q9NZC4 1-300)
T5 sequence: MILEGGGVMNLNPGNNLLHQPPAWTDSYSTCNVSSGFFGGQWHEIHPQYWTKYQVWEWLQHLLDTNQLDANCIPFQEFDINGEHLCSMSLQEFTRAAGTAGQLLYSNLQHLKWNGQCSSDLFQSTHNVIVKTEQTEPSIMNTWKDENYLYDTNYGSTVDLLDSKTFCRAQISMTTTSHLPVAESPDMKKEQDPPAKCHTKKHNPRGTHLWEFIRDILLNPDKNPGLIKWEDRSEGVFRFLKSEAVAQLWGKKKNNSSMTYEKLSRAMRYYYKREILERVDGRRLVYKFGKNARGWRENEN
In short: as §1

SPI1 = SPI1 (Homo sapiens, UniProt P17947 1-270)
In short: as §1

FEV = molecular target: T6, FEV (Homo sapiens, UniProt Q99581 1-238)
T6 sequence: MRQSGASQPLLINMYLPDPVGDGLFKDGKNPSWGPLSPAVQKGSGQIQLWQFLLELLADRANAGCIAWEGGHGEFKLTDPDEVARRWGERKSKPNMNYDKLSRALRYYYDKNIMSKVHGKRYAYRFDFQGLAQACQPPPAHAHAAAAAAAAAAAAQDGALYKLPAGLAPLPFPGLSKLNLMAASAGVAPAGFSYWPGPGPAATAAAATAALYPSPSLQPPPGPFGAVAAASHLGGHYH
In short: as §1

ETV5 = ETV5 (Homo sapiens, UniProt P41161 1-510)
Sequence of ETV5 (P41161 whole entry): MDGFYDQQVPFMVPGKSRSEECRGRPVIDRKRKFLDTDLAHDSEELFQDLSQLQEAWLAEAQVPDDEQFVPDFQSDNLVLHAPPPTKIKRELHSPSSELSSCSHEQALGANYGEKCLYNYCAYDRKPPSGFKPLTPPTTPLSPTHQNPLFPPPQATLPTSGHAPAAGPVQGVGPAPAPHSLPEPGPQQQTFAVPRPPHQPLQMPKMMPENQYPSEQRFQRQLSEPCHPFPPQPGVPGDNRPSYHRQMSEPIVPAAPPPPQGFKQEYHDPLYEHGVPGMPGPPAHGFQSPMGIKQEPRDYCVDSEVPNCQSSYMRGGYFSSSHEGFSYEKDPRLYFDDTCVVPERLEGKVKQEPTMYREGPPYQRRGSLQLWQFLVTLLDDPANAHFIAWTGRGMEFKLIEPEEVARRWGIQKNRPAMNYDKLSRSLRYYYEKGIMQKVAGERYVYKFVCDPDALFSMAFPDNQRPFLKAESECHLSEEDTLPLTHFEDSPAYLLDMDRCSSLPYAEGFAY
In short: as §1

SPIC = molecular target: T7, SPIC (Homo sapiens, UniProt Q8N5J4 1-248)
T7 sequence: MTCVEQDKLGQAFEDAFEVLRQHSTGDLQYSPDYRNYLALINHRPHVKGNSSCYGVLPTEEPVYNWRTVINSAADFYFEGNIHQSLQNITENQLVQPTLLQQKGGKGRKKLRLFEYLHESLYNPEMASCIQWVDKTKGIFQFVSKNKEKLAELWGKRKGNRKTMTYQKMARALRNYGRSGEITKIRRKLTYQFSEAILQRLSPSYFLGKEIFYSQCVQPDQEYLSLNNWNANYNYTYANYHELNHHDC
In short: as §1

ELF4 = ELF4 (Homo sapiens, UniProt Q99607 1-663)
Sequence of ELF4 (Q99607 whole entry): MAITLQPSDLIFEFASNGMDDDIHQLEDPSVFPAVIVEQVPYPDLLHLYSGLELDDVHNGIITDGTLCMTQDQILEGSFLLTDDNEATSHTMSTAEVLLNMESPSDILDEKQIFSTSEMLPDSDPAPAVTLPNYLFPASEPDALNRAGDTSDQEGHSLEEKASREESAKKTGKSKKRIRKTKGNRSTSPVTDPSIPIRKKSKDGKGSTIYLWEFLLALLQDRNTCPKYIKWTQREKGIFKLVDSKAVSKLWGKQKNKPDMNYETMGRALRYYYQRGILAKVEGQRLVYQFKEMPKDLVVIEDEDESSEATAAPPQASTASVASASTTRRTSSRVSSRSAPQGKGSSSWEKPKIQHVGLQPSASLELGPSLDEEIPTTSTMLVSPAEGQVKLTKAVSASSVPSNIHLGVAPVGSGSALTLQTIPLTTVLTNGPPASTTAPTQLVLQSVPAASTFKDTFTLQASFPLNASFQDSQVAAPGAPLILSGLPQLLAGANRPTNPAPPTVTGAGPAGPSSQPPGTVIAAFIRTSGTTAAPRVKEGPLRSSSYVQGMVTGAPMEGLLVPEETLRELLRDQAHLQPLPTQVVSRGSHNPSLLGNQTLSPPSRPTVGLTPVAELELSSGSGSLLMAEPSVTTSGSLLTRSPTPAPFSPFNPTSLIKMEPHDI
In short: as §1

ETV1 = ETV1 (Homo sapiens, UniProt P50549 1-477)
Sequence of ETV1 (P50549 whole entry): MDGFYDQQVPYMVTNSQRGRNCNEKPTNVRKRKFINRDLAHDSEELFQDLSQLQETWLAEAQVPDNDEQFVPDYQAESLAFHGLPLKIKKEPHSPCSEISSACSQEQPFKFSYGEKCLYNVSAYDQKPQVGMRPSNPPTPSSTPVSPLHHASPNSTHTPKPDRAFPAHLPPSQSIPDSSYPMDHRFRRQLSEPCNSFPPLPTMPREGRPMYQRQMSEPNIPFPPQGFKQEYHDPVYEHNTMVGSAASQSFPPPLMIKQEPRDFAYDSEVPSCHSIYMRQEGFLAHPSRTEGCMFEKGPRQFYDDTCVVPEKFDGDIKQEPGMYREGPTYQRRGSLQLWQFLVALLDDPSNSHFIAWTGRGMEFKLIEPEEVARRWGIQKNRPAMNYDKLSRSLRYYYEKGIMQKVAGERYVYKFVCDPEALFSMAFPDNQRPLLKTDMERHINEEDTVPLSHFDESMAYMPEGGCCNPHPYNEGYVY
In short: as §1

ERF = molecular target: T8, ERF (Homo sapiens, UniProt P50548 1-548)
T8 sequence: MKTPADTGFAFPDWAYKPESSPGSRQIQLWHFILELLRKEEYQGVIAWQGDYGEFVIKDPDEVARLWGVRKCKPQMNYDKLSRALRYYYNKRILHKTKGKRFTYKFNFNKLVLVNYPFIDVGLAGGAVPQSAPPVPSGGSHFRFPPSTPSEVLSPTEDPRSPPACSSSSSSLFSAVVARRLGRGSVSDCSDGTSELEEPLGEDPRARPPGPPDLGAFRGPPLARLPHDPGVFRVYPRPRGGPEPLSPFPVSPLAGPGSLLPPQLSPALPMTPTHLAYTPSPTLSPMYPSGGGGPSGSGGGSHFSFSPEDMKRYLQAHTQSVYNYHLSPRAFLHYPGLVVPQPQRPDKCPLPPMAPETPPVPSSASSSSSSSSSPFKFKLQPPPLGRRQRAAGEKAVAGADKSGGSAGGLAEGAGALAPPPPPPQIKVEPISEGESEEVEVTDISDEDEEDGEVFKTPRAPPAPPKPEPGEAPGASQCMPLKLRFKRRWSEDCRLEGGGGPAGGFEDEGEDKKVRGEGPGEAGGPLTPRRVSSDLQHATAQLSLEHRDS
In short: as §1

ETV3L = molecular target: T9, ETV3L (Homo sapiens, UniProt Q6ZN32 1-361)
T9 sequence: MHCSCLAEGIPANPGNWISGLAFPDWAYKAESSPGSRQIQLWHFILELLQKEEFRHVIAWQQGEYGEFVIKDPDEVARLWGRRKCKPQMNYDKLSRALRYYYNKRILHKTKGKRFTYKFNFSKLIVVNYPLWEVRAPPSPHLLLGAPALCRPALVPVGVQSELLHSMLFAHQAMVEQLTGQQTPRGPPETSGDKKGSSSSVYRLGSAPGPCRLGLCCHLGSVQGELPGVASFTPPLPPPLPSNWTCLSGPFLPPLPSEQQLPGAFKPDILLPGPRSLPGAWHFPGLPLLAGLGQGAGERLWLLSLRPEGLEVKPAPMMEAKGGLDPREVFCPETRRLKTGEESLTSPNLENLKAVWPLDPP
In short: as §1

ETS2 = molecular target: T10, ETS2 (Homo sapiens, UniProt P15036 1-469)
T10 sequence: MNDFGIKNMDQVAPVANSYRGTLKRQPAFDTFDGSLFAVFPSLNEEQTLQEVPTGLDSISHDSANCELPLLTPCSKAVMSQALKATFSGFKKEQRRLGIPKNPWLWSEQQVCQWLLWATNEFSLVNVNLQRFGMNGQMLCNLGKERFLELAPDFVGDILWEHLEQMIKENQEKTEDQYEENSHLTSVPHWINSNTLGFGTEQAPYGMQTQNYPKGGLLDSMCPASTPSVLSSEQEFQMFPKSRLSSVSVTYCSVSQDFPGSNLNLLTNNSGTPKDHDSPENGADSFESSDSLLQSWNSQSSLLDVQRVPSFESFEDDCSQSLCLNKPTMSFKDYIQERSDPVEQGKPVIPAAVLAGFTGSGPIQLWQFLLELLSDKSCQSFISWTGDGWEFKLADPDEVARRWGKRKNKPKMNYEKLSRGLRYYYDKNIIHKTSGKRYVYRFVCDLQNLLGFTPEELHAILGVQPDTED
In short: as §1

ETV3 = molecular target: T11, ETV3 (Homo sapiens, UniProt P41162-2 1-143)
T11 sequence: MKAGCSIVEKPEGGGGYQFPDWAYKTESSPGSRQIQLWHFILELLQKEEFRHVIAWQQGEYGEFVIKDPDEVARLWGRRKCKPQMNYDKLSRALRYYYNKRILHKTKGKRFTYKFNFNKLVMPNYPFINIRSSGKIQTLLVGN
In short: as §1

ETV6 = ETV6 (Homo sapiens, UniProt P41212 1-452)
Sequence of ETV6 (P41212 whole entry): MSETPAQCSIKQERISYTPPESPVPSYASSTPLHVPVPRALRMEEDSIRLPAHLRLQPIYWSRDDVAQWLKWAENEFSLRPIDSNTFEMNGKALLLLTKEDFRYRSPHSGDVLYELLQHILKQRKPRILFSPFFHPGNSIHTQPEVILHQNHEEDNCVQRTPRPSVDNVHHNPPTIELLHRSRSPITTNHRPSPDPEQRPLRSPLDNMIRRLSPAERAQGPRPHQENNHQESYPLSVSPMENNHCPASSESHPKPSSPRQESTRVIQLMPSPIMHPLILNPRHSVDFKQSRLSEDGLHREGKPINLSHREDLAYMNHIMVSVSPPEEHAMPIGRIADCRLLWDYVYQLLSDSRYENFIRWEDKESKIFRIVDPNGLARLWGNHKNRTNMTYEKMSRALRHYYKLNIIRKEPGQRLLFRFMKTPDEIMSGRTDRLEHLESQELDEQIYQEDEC
In short: as §1

## GTACGC
FLI1
  binding signal: 1.05 fold enrichment (6-mer frequency, TF over GST control)
ELK1
  binding signal: 1.03 fold enrichment (6-mer frequency, TF over GST control)
GABPA
  binding signal: 1.04 fold enrichment (6-mer frequency, TF over GST control)
ERG
  binding signal: 1.09 fold enrichment (6-mer frequency, TF over GST control)
ELF1
  binding signal: 1.05 fold enrichment (6-mer frequency, TF over GST control)
EHF
  binding signal: 1.03 fold enrichment (6-mer frequency, TF over GST control)
SPI1
  binding signal: 1.05 fold enrichment (6-mer frequency, TF over GST control)
FEV
  binding signal: 1.1 fold enrichment (6-mer frequency, TF over GST control)
ETV5
  binding signal: 1.08 fold enrichment (6-mer frequency, TF over GST control)
SPIC
  binding signal: 1.2 fold enrichment (6-mer frequency, TF over GST control)
ELF4
  binding signal: 1.05 fold enrichment (6-mer frequency, TF over GST control)
ETV1
  binding signal: 1.09 fold enrichment (6-mer frequency, TF over GST control)
ERF
  binding signal: 1.05 fold enrichment (6-mer frequency, TF over GST control)
ETV3L
  binding signal: 1.11 fold enrichment (6-mer frequency, TF over GST control)
ETS2
  binding signal: 1.06 fold enrichment (6-mer frequency, TF over GST control)
ETV3
  binding signal: 1.14 fold enrichment (6-mer frequency, TF over GST control)
ETV6
  binding signal: 1.07 fold enrichment (6-mer frequency, TF over GST control)
